In the library only some 12% were active in any assay of this set; here they are far more common.
HP1b chromo inh: HP1-beta chromodomain-methylated histone interaction inhibition; AlphaScreen HP1-beta / biotin-H3K9me3 peptide binding; Potency, µM (doses to about 114 µM), for the others: at the highest dose activity change, negative = inhibition, most hits filed as inhibitors; hit rate 0.56% among 390,000; AID 540317; note: nearly all actives have a fitted effect of over 70% in size
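AlphaScreen: HP1-beta (50 nM) preformed 30 min with biotin-H3(1-18)K9me3 peptide (50 nM) in PBS pH 7.4, 0.01% Tween-20. Compound added for 30 min at RT, then streptavidin donor/nickel chelate acceptor beads (10 ug/mL) for 30 min.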
JMJD2A Tudor: JMJD2A Tudor domain (human) inhibition | O75164 | AlphaScreen JMJD2A-Tudor / H3K4me3 peptide binding | Potency, µM (titrated, usually from 114 µM), inactives show top-dose activity change, negative = inhibition, actives largely listed as inhibitors | hit rate 4.4% among 390,000; note: % is set by controls: 0 for no effect and ±100 for the full control effect; nearly all actives have a fitted effect of over 50% in size
Target sequence (O75164 whole entry, looked up, the tested form may be a part): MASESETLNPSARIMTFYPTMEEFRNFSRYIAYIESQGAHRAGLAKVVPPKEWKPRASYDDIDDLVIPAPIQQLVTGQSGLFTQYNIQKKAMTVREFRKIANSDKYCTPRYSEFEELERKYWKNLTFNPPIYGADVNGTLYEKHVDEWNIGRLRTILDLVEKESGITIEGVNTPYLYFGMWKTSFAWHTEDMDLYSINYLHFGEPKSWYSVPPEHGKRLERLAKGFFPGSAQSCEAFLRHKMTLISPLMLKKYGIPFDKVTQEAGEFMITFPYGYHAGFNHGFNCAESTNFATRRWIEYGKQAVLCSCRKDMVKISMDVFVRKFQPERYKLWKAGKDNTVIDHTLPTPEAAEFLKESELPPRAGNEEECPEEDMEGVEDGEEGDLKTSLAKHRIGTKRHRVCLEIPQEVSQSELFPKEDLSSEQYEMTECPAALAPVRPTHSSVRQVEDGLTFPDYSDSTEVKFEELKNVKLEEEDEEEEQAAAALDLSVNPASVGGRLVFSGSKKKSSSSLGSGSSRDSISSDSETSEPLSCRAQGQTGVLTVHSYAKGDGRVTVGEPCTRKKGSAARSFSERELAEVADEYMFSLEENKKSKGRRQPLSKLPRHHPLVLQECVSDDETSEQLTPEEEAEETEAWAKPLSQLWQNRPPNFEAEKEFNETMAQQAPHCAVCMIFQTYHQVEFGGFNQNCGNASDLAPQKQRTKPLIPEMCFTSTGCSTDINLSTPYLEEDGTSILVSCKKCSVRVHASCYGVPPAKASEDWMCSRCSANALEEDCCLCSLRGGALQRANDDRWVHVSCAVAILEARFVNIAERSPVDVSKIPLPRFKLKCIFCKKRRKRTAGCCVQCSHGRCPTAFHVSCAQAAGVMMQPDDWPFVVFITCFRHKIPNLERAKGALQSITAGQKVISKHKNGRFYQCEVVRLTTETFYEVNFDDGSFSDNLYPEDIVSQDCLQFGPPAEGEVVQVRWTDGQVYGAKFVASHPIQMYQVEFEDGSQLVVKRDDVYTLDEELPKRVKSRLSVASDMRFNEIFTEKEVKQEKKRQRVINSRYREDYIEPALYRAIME
G9a block: G9a (human) methyltransferase inhibition; Q96KQ7; G9a H3K9 monomethylation, AlphaScreen, 2 h; Potency, µM (series often up to 102 µM), inactives show at the highest dose activity, negative = inhibition, actives largely listed as inhibitors; hit rate 8.8% among 350,000; AID 504332; note: % is set by controls: 0 for no effect and ±100 for the full control effect; nearly all actives have a fitted effect of over 75% in size
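AlphaScreen read-out: biotin-H3K9 peptide (500 nM) methylation by 20 nM enzyme with 20 uM SAM, 2 h at room temperature after 15 min compound preincubation; anti-monomethyl H3K9 antibody plus donor/acceptor beads, 10 min dark.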
Sfp inh: inhibitors of Bacillus subtilis Sfp phosphopantetheinyl transferase; Q9F4F7; Biochemical Sfp PPTase activity, qHTS; Potency, µM, inactives show largest response in the series, negative = inhibition, usual class: inhibitors; hit rate 3.5% among 310,000;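 note: the enzyme is Sfp with the accession as filed and its product quenches rhodamine fluorescence; 0% = enzyme reaction without inhibitor and -100% = no enzyme wells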
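Compounds were incubated with enzyme (final 15 nM) for 15 min at room temperature before substrate addition started the reaction. Fluorescence at 525 nm excitation, 598 nm emission was recorded immediately and after 30 minutes.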
BAZ2B block: BAZ2B (human) inhibition; hit rate 4.4% among 360,000; AlphaScreen BAZ2B-H3K14Ac peptide displacement; Potency, µM (highest dose often 114 µM), without a hit: top-dose activity change, negative = inhibition, most hits filed as inhibitors; Q9UIF8; note: % is set by controls: 0 for no effect and ±100 for the full control effect; nearly all actives have a fitted effect of over 60% in size
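AlphaScreen luminescence quantifies BAZ2B engagement of H3K14Ac peptide; the protein and biotinylated peptide are both at 50 nM final, buffer PBS pH 7.4 with 0.01% Tween-20, all steps at room temperature.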
* hit, by the source's call; ? = inconclusive; · = not tested or not shown; ! = a repeat was not active; [ ] = remark or other dose. Calls come from the whole dose curve; as a rule, active = well fitted curve in the direction sought with a large enough effect; inconclusive = small, poorly fitted or top-dose-only effect, or another doubt; inactive = no such curve, though single readings can be large; an effect the other way counts as inactive or inconclusive. Potency is the fitted concentration of half-maximal effect.

SMILES | HP1b chromo inh | JMJD2A Tudor | G9a block | Sfp inh | BAZ2B block
O=C(NNC(=O)c1ccccc1-c1ccccc1C(=O)O)c1ccccc1 | 43% | 3% | ? | 18% | -19%
O=C(/C=C/c1ccccc1)Nc1cccnc1 | 46% | -14% | · | -5% | -3%
Cc1cc(=O)oc(C)c1C(=O)Nc1ccc(N(C)C)cc1 | 52% | -21% | ? | 6% | -15%
CCCC1(C(=O)OCC)NC(c2ccc(N(C)C)cc2)C2C(=O)N(c3ccc(OCC)cc3)C(=O)C21 (centres undefined) | -26% | ? | 50µM* | 14% | ?
CCOc1nc(Nc2ccc(OC)cc2)nc(OCC)n1 | -73% | 79µM* | 15%[59 µM] | 10% | 1%
C=CCNCCOCCSc1ccc(Cl)cc1 | ? | 3.2µM* | 7.9µM* | -13% | ?
Cc1cccc(N=Cc2c(O)cc(C)oc2=O)c1 | 5% | -7% | ? | 12% | 12%
Cc1ccc(NC(=O)c2ccccc2)s1 | 23% | 14% | 25µM* | -30% | -3%
COC(=O)c1cc2c(s1)-c1ccc(OC)cc1CC2 | 318% | 283% | · | ? | 275%
CCN(CC)S(=O)(=O)c1ccc(N2CCOCC2)c(NC(=O)c2ccc(C#N)cc2)c1 | 40% | -4% | 11µM* | -10% | ?
C/C(=N/NC(=O)c1cc(O)c(O)c(O)c1)c1ccc([N+](=O)[O-])cc1 | ? | 45µM* | 7.1µM* | 3.2µM* | 40µM*
Cc1cccc(OCC(=O)Nc2ccc3c(c2)N(C)C(=O)c2ccccc2S3)c1 | 22% | -19% | 3%[59 µM] | · | -14%
CCOc1ccc(-n2nc3cc(C)c(N)cc3n2)cc1 | 39% | 2% | · | -18% | ?
O=C(O)C/C(=C\c1ccc(N2CCOCC2)c([N+](=O)[O-])c1)c1nc2ccccc2s1 | -6% | -9%[11.4 µM] | ? | -9% | 50µM*
CCOC(=O)c1c(N)sc2c1CCC(C)C2 (centres undefined) | -9% | -22% | ? | 50µM* | ?
CC(C)(C)C1CCc2c(sc3c2C(=O)NC(c2ccco2)N3)C1 (centres undefined) | 13% | ? | 10µM* | 56µM* | -1%
CCN(CC)CCCN1C(=O)C(O)=C(C(=O)c2cc3cccc(OC)c3o2)C1c1ccncc1 (centres undefined) | · | -10% | 50µM* | 16% | -9%
O/N=C/CCn1c(=S)sc2ccccc21 | 33% | -31% | ? | 3% | 6%
Cc1nnc2n(-c3ccccc3)c(=O)c3ccccc3n12 | -13% | -21% | · | · | ·
CCOc1ccc(N2C(=O)C3Sc4[nH]c(=O)sc4C(/C=C/c4ccccc4)C3C2=O)cc1 (centres undefined) | ? | 40µM* | 11µM* | -25% | 45µM*
CC(C)(C)c1ccc(/C=N/Nc2nncn2N)cc1 | 27% | -10% | 40µM* | -26% | -8%
COc1ccc(Br)cc1CNC(=O)CN1C(=O)C(c2ccccc2)Oc2cccnc21 (centres undefined) | 50% | -24% | 20% | 6% | 50µM*
CCOc1cc(/C=N/O)ccc1OCc1ccc([N+](=O)[O-])cc1 | ? | -35%[57.1 µM] | 20%[59 µM] | 5% | -33%
O=C(CCCN=C1NS(=O)(=O)c2ccccc21)OCC(=O)c1ccc(F)cc1 | 20% | -14% | ? | · | 13%
COc1ccc(CNC(=O)c2ccc3c(=O)n(CCCN4CCCC4=O)c(=S)[nH]c3c2)cc1 | 9% | -20% | 15%[59 µM] | 11% | -17%
SMILES | HP1b chromo inh | JMJD2A Tudor | G9a block | Sfp inh | BAZ2B block
CC(C)C(=O)Nc1nc(-c2ccc([N+](=O)[O-])cc2)cs1 | 9% | -19% | 2%[59 µM] | 12% | -17%
O=C(Nc1ccc(F)cc1)c1ccc(-n2cncn2)c([N+](=O)[O-])c1 | 18% | -19% | ? | 22% | -33%
CSc1nsc(SCC(=O)Nc2ccc(OC(C)=O)cc2)n1 | 52% | 1% | -26% | -12% | -7%
Cc1c(Cl)cccc1Nc1ccccc1C(=O)O | 17% | -10% | 45µM*! | 5% | -33%
Cn1c(=O)[nH]c(=O)c2c1nc(N1CCOCC1)n2CC(O)COc1ccc2ccccc2c1 (centres undefined) | -6% | -10%[11.4 µM] | 23%[59 µM] | 0% | 9%
CCOc1ccccc1NC(=O)c1c(NCc2cccs2)sc2c1CCC(C)C2 (centres undefined) | 20% | -10% | -42%[59 µM] | · | -11%
S=c1[nH]nc(Cc2cccs2)n1-c1ccccc1Cl | 40% | 14µM* | 2.2µM* | 6% | 1%
CCn1cc(C(=O)N2CCN(c3ccccn3)CC2)c(=O)c2cc(S(=O)(=O)N(C)C3CCCCC3)ccc21 | 30% | -23% | 0% | 23% | -2%
COc1ccc(C(=O)/C=C(/C)N(C)C)cc1 | 9% | 40µM* | 45µM* | 14% | -1%
CC(C)(C)[C@H]1CCC(=O)N([C@H](CC#N)Cc2ccccc2)CC1 | 47% | 9% | · | 5% | -7%[57.1 µM]
CNC(=S)N(CCc1c(C)[nH]c2ccc(OC)cc12)Cc1cc(OC)c(OC)c(OC)c1 | 3% | ? | 50µM* | -9% | 45µM*
OC(COCc1cccs1)CN1CCN(c2ccccc2Cl)CC1 (centres undefined) | 18% | -16% | 9% | 0% | 13%
c1ccc2c(CN3CCSCC3)cccc2c1 | ? | 20µM* | -5%[0.501 µM] | ? | ?
CCCN1C(=O)c2cc(C(=O)Nc3ccc(OC)c(OC)c3)ccc2C1Nc1ccc(OC)c(OC)c1 (centres undefined) | 36% | -13% | -1% | -17% | -7%
O=C1C(Cc2ccccc2O)NC(=S)N1c1ccccc1 (centres undefined) | 36% | -3% | -1%[59 µM] | 16% | 0%
O=C(CN1C(=O)NC2(CCCC2)C1=O)NNC(=O)c1ccc(Br)cc1 | 35% | 3.2µM* | 4% | · | 9%
CCn1c(=O)n(CC)c2cc(N3CCCC3)c(NC(=O)c3ccccc3)cc21 | 1% | -29% | 40µM* | -8% | ?
Cc1nc(CSc2nsc(/C=C/N(C)C)c2C#N)cs1 | ? | ? | 20µM* | ? | 40µM*
CN(Cc1ccccc1)C(=C(Cl)Cl)/C(=C1/NCCN1C)[N+](=O)[O-] | 28% | -4% | 50µM* | 21% | -33%
CCN(CC)c1ccc(NC(=O)CN2CCN(c3ccccc3OC)CC2)cc1 | -18% | 45µM* | ? | · | 35µM*
CCN(Cc1ccccc1)S(=O)(=O)c1ccc(C(=O)N(CCCN(C)C)c2nc3cc4c(cc3s2)OCCO4)cc1 | ? | 45µM* | 40µM* | · | 35µM*
O=C1c2ccccc2S(=O)(=O)c2cc(N3CCC4(CC3)OCCO4)ccc21 | 91% | -7% | · | · | ·
O=C(CSc1ncc(-c2ccccc2)n1CC1CCCO1)N1CCCCC1 (centres undefined) | 28% | -3% | -33% | -7% | 19%
N#CC1=C(N)OC2=C(C(=O)CCC2)C12C(=O)N1CCCc3cccc2c31 (centres undefined) | 26% | -11% | -28% | 0% | ?
O=C(CN1CCN(S(=O)(=O)c2ccc3c(c2)OCCO3)CC1)Nc1cccc(F)c1 | 17% | -6% | 56µM* | · | -4%
COC(=O)c1ccc(NC(=O)c2nc(-c3ccc(Cl)cc3)n3c2CCCCC3)cc1 | -1% | -35% | ? | · | ?

Screening data as filed in PubChem BioAssay.
